High-throughput results deposited in PubChem by National Center for Advancing Translational Sciences (NCATS).
Shown are actives, neighbours in structure and some others; about 2.4% of the full set was active somewhere.
GLS inh: blocks human kidney-isoform glutaminase activity. GLS enzymatic activity, qHTS titration. hit rate 0.21% among 410,000. Potency, µM (top dose mostly 45.5 µM), most hits filed as inhibitors. AID 624170
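Compounds were pin-transferred onto hKGA, after which L-glutamine (1 mM solution) and a detection mix of glutamate oxidase, HRP and Amplex Red were added. Initial and 30 min RT fluorescence reads were collected.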
APEX1 inh: APE1 (human) endonuclease inhibition. P27695. recombinant APE1, TAMRA/BHQ-2 abasic DNA cleavage fluorescence. Potency, µM (highest dose often 65.8 µM), usual class: inhibitors. hit rate 0.35% among 350,000. AID 2517; note: nearly all actives have a fitted effect of over 55% in size
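Incision of a quenched TAMRA/BHQ-2 THF abasic-site duplex (50 nM) by 0.75 nM APE1, after 15 min compound preincubation, measured as fluorescence increase over three 60 s reads. Values normalized to buffer, DMSO and NSC13755 control wells.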
POLI inh: inhibitors of human DNA polymerase iota | Pol iota fluorescent replication assay, 10 min | Potency, µM (doses to about 115 µM), most hits filed as inhibitors | hit rate 1% among 390,000
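Pol iota at 10 nM preincubated 15 min with compounds at room temperature; reaction started with fluorescent substrate, 50 nM final. Fluorescence read kinetically at 0 and 10 min; buffer-only wells as negative control.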
Pol beta inh: DNA polymerase beta (human) inhibition | Potency, µM (top dose mostly 114 µM), actives largely listed as inhibitors | P06746 | Pol beta primer extension/strand displacement, fluorescence kinetic | hit rate 1.3% among 340,000
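Reaction started by 50 nM substrate onto compound-treated Pol beta (10 nM, 15 min preincubation, room temperature); plates read at 0 min and 10 min. Normalized concentration-effect data fitted by four-parameter Hill equation.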
Pol eta inh: blocks human DNA polymerase eta activity | Q9Y253 | recombinant Pol eta, fluorescent DNA replication assay | Potency, µM (series often up to 114 µM), most hits filed as inhibitors | hit rate 1.2% among 390,000 | AID 588591
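Pol eta (10 nM) was preincubated with compounds for 15 min at room temperature, after which fluorescent replication substrate (50 nM final) was added to start the reaction. Fluorescence was read kinetically at 0 and 10 min.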
Pol kappa inh: inhibitors of human DNA polymerase kappa. Q9UBT6. purified Pol kappa, fluorescent DNA synthesis assay, 10 min. Potency, µM (series often up to 107 µM), usual class: inhibitors. hit rate 0.53% among 400,000
Target sequence (Q9UBT6 whole entry, looked up): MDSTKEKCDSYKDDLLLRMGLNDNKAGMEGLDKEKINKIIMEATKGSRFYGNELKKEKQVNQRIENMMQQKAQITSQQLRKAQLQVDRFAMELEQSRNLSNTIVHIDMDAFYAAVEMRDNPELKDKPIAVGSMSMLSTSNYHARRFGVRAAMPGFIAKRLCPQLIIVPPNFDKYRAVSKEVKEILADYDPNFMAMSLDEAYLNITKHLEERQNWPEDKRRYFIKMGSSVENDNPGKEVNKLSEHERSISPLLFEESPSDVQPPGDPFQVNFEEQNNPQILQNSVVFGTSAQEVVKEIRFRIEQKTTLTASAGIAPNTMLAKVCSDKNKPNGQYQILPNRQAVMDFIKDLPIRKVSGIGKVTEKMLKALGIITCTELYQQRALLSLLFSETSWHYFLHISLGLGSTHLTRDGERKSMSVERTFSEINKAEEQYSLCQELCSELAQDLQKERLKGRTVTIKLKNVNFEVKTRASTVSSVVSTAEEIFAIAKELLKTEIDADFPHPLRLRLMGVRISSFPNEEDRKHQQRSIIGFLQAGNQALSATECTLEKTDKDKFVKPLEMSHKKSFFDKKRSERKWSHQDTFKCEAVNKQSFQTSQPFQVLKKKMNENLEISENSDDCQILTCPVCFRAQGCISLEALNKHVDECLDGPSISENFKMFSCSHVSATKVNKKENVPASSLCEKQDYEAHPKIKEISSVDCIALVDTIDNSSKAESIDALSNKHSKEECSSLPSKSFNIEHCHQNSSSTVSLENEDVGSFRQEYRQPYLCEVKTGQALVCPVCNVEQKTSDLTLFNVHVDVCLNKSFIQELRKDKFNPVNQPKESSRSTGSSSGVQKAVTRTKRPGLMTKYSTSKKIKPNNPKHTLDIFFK
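Readout: fluorescence, taken kinetically at 0 and 10 min. Conditions: 10 nM Pol kappa, 15 min RT compound preincubation, 50 nM substrate final. Controls: enzyme-free buffer wells.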
Each line names hits and unclear results; the compound was inactive in the other large screens. Calls come from the whole dose curve; as a rule, active = well fitted curve in the direction sought with a large enough effect; inconclusive = small, poorly fitted or top-dose-only effect, or another doubt; inactive = no such curve, though single readings can be large; an effect the other way counts as inactive or inconclusive.

Oc1ccc(Nc2nc(-c3ccccc3)nc3ccccc23)cc1	GLS inh 7.9µM
COc1ccc(Cc2nc3ccc(C(=O)N4CCCC4)cc3o2)cc1	none
CNc1ccc(C=C2C=CC=C2)cc1	POLI inh 5µM, Pol kappa inh inconclusive (no result: GLS inh, APEX1 inh, Pol beta inh, Pol eta inh)
O=C(Nc1ccc(-c2nnc(-c3ccccc3)o2)cc1)C(F)(F)F	none
Cc1noc(NS(=O)(=O)c2ccc(NC(=O)Nc3ccc(Cl)c(Cl)c3)cc2)c1C	POLI inh inconclusive, Pol beta inh inconclusive, Pol eta inh 50.1µM
CCCCCn1c(=O)c2ccccc2n2c(=S)[nH]nc12	none
CCc1cc(=O)oc2cc(C)cc(OCC(=O)NCC(O)c3ccccc3)c12 (stereo unspecified)	none
N#Cc1c(/N=C/c2ccc(Br)s2)sc2c1CCC2	none
O=C(c1ccc(Cl)c(S(=O)(=O)N2CCCCCC2)c1)N1CCCCC1	none
COC(=O)C1=C(C)N=c2s/c(=C/c3ccoc3)c(=O)n2C1c1ccccc1 (stereo unspecified)	Pol beta inh 50µM
CN1CCC[C@H]1CCNc1ccc2c(=O)c3ccccc3n(C)c2c1	POLI inh 28.2µM, Pol eta inh inconclusive, Pol kappa inh inconclusive (no result: APEX1 inh, Pol beta inh)
COc1cc(/C=C2/SC(=S)NC2=O)ccc1OS(=O)(=O)c1ccc(C)cc1	GLS inh inconclusive, POLI inh inconclusive, Pol beta inh 35µM, Pol eta inh 28µM
Cc1c(C(=O)O)cccc1-c1ccc(/C=N/Nc2ccc(Br)cc2)o1	POLI inh inconclusive, Pol beta inh inconclusive, Pol eta inh 22µM
COc1ccc(NC(=O)c2nc[nH]c2C(=O)N[C@H](C)c2ccccc2)cc1	none
CN1CCN(C2=C(Cl)C(=O)c3ccccc3C2=O)CC1	POLI inh 6.31µM, Pol eta inh 3.55µM (no result: APEX1 inh, Pol beta inh)
O=Nc1[nH]c(=O)c(/C=C(\O)c2ccccc2)nc1NO	POLI inh 4µM, Pol beta inh inconclusive, Pol eta inh inconclusive
Nc1ncnc2c1ncn2[C@@H]1O[C@H](C(=O)N2CCN(c3nc4ccccc4o3)CC2)[C@@H](O)[C@H]1O	none (no result: APEX1 inh, POLI inh, Pol beta inh, Pol eta inh, Pol kappa inh)
N=c1sccn1CC(=O)Nc1ccccc1Cc1ccccc1	none
COc1ccc(-c2nnc(SCC(=O)Nc3cccc(C)c3)s2)cc1	none (no result: APEX1 inh)
CCOC(=O)c1c(NC(=O)Cc2coc3cc(C)ccc23)sc2c1CCCC2	none (no result: APEX1 inh)
N#CC(Cc1ccc(O)c(O)c1)C(=O)N1CCc2ccccc21 (stereo unspecified)	POLI inh inconclusive, Pol beta inh inconclusive, Pol eta inh 7.9µM (no result: GLS inh, Pol kappa inh)
O=C(CSc1nnc2c3ccccc3c3ccccc3c2n1)Nc1ccccc1F	Pol beta inh 11µM, Pol eta inh 32µM
O=C1/C(=C\c2ccc(-c3ccccc3[N+](=O)[O-])o2)C(c2ccccc2)=NN1c1ccccc1	POLI inh 10µM, Pol eta inh 50µM
NNC(=O)/C(=C\c1ccco1)NC(=O)c1ccco1	POLI inh inconclusive
COc1ccc(/C=N/c2oc(C)c(C)c2C#N)c(OC)c1	none
COc1ccccc1CN1CC(C(=O)N(C)CCc2nc3ccc(F)cc3[nH]2)CCC1=O (stereo unspecified)	none
COc1cccc(C2Nc3ccc4ccccc4c3C3=C2C(=O)CCC3)c1O (stereo unspecified)	Pol beta inh 89µM
COc1cc(/C=C2/SC(=S)N(CCC(=O)Nc3ccc(C(=O)O)cc3)C2=O)cc(OC)c1OC	Pol eta inh 56.2µM
CC(=O)Nc1ccc(Sc2ccc([N+](=O)[O-])o2)cc1	POLI inh inconclusive, Pol eta inh 32µM (no result: APEX1 inh, Pol beta inh)
C[C@H]1c2cccc(O)c2C(O)=C2C(=O)C3(O)C(O)=C(C(N)=O)C(=O)[C@@H](N(C)C)[C@@H]3[C@@H](O)[C@@H]21 (stereo partly specified)	none (no result: Pol beta inh)
COc1ccc(C2C(C#N)=C(N)OC3=C2C(=O)CC(C)(C)C3)cc1 (stereo unspecified)	none
Cc1cc(C(=O)COC(=O)c2cc(O)c3ccccc3c2O)c(C)n1CC1CCCO1 (stereo unspecified)	GLS inh inconclusive, Pol beta inh 44.7µM
CSCCC(NC(=O)c1ccccc1)C(=O)OCC(=O)NCc1ccco1 (stereo unspecified)	APEX1 inh inconclusive, POLI inh 71µM, Pol eta inh inconclusive (no result: Pol beta inh)
CC1(C)Cc2c(sc3nc(C4CC4)n(N)c(=O)c23)CO1	none
CCN1CCN(c2cc(N3CCN(C(=O)c4ccco4)CC3)c3c4c(onc24)-c2ccccc2C3=O)CC1	GLS inh inconclusive, POLI inh 28µM
CC1(C)NC(=O)N(CN2C(=O)NC(C)(C)C2=O)C1=O	Pol beta inh 79µM
CCOc1cc(N2CCOCC2)c(OCC)cc1NS(=O)(=O)c1cc(NC(C)=O)ccc1OC	POLI inh 25µM, Pol beta inh inconclusive, Pol eta inh inconclusive, Pol kappa inh inconclusive
COc1cc2nc3occc3c(OC)c2cc1OC	APEX1 inh inconclusive
CCOC(=O)c1sc2nc(CSc3ccccc3Cl)[nH]c(=O)c2c1C	none
COc1ccccc1Cn1c(=O)c2ccccc2n2c(SCC(=O)N3CCCCC3)nnc12	GLS inh 15.8µM
COCCOC(=O)C1=C(C)NC2(O)c3ccccc3C(=O)C12O (stereo unspecified)	POLI inh 31.6µM
CC(=O)NN1C(=O)/C(=C\c2ccccc2)SC1=S	POLI inh inconclusive
CN(C)C(CNC(=O)c1cccc(NS(=O)(=O)c2ccc(Br)cc2)c1)c1ccco1 (stereo unspecified)	POLI inh inconclusive (no result: Pol beta inh)
Cc1ccc2nc(N3CCN(c4cccc(Cl)c4)CC3)c(-n3nc(C)cc3C)nc2c1	none (no result: APEX1 inh)
COc1ccc2c(c1)c(=O)oc1cc(OCC(=O)N3CCCC(C)C3)ccc12 (stereo unspecified)	APEX1 inh inconclusive, POLI inh inconclusive, Pol beta inh 3.98µM, Pol eta inh inconclusive
c1coc(-c2cnc3ccccc3n2)c1	none (no result: APEX1 inh, POLI inh, Pol beta inh, Pol kappa inh)
O=C(O)c1ccc2c(c1)C1C=CCC1C(c1ccncc1)N2 (stereo unspecified)	APEX1 inh inconclusive, Pol beta inh inconclusive, Pol eta inh inconclusive
CCOC(=O)Cc1nnc(NC(=O)CSc2nnc3c4ccccc4n(C)c3n2)s1	POLI inh 5.01µM, Pol beta inh 44.7µM, Pol kappa inh inconclusive
Cc1ccc(/C=N/Nc2nc(C(C)(C)C)cs2)o1	none
O=C(Cn1cnc2c(cnn2-c2ccc(F)cc2)c1=O)NCc1ccco1	none
COCCNc1ncnc2c1cnn2-c1cc(Cl)ccc1C	none (no result: APEX1 inh)
Cn1c(CCNC(=O)C(C)(C)C)nc2ccccc21	Pol eta inh 25µM
Oc1c(Br)cc(Cl)cc1C=Nc1ccc(N2CCOCC2)cc1	GLS inh 12.6µM, POLI inh inconclusive
CC(CO)NS(=O)(=O)c1ccc(Br)cc1F (stereo unspecified)	none (no result: APEX1 inh, Pol beta inh)
